Inconclusive results are not listed. The source made the active and inactive calls. The call rests on the fitted dose curve; in most records, active means well fitted inhibition curve with a large enough effect; inconclusive means small, poorly fitted or top-dose-only effect; inactive means flat fitted curve, though single readings scatter.
Key:
Test in all cases: qHTS profiling for inhibitors of Plasmodium falciparum proliferation (AID 504749); further: nearly all actives have a fitted effect of over 60% in size
Details in all cases: P. falciparum in erythrocytes, SYBR Green DNA, 72 h; series mostly up to 28.7 µM
CP211 = test system: CP211
Method in brief: (§1)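 Three-day growth assay of blood-stage parasites in erythrocytes (0.3% parasitemia, 2.5% hematocrit) at 37 C, 5% CO2, quantified by SYBR Green DNA staining after overnight detergent lysis.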

CP215 = test system: CP215
Method in brief: as §1

CP217 = test system: CP217
Method in brief: as §1

CP237 = test system: CP237
Method in brief: as §1

CP238 = test system: CP238
Method in brief: as §1

CP247 = test system: CP247
Method in brief: as §1

CP250 = test system: CP250
Method in brief: as §1

CP252 = test system: CP252
Method in brief: as §1

CP256 = test system: CP256
Method in brief: as §1

CP260 = test system: CP260
Method in brief: as §1

CP262 = test system: CP262
Method in brief: as §1

CP265 = test system: CP265
Method in brief: as §1

CP266 = test system: CP266
Method in brief: as §1

CP268 = test system: CP268
Method in brief: as §1

CP269 = test system: CP269
Method in brief: as §1

CP286 = test system: CP286
Method in brief: as §1

CP291 = test system: CP291
Method in brief: as §1

CP297 = test system: CP297
Method in brief: as §1

CP305 = test system: CP305
Method in brief: as §1

CP315 = test system: CP315
Method in brief: as §1

Measured: Potency

Cc1cc(C(C#N)c2ccc(Cl)cc2)c(Cl)cc1NC(=O)c1cc(I)cc(I)c1O (centres undefined)
not listed: CP315
inactive: all other assays above

COc1ccccc1O
inactive: all assays above

O=c1cc(CO)occ1O
inactive: all assays above

Nc1ccc(S(=O)(=O)NC(=O)c2ccccc2)cc1
inactive: all assays above

Oc1cccc(O)c1
inactive: all assays above

Cc1cc(CC(=O)O)n(C)c1C(=O)c1ccc(Cl)cc1
inactive: all assays above

C[C@](N)(Cc1ccc(O)cc1)C(=O)O
inactive: all assays above

CC(=O)CCC(=O)O
inactive: all assays above

O=C1O[C@H]([C@@H](O)CO)C(O)=C1O
inactive: all assays above

OCC(O)CN1CCN(c2ccccc2)CC1 (centres undefined)
inactive: all assays above

NC(=O)NC(=O)Cc1ccccc1
inactive: all assays above

CC1(C)CO[C@@H](CC(=O)O)CN1
inactive: all assays above

CCN(CC)CCSC(=O)C(c1ccccc1)c1ccccc1
inactive: all assays above

COc1cc(C)c(Cc2cnc(N)nc2N)cc1OC
inactive: all assays above

CC(=O)Nc1ccc(/C=N/NC(N)=S)cc1
inactive: all assays above

— PubChem BioAssay (NCATS)
